proKLK7 act = proKLK7 (human) activation, primary screen; 370,000 compounds, 0.9% hits; activation, % at 7 µM; P49862; purified proKLK7, EDANS-DABCYL substrate fluorescence; 100% is mature enzyme control, 0% vehicle;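 active means activation above the mean of all tested compounds plus 3 SD, computed per campaign excluding outliers beyond control limits, cut at about 13% in these data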
ADAM17 inh = inhibits human ADAM17; AID 720648; P78536; 370,000 compounds, 0.83% hits; inhibition, % at 6.95 µM; recombinant ADAM17, EDANS/DABCYL FRET peptide cleavage;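 active means inhibition above the mean of compounds lying between control limits plus 3 SD, set per campaign, cut at about 8.5% in these data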;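 further: 0% = DMSO-only wells as the low control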
Target sequence (P78536 215-824 limits assumed): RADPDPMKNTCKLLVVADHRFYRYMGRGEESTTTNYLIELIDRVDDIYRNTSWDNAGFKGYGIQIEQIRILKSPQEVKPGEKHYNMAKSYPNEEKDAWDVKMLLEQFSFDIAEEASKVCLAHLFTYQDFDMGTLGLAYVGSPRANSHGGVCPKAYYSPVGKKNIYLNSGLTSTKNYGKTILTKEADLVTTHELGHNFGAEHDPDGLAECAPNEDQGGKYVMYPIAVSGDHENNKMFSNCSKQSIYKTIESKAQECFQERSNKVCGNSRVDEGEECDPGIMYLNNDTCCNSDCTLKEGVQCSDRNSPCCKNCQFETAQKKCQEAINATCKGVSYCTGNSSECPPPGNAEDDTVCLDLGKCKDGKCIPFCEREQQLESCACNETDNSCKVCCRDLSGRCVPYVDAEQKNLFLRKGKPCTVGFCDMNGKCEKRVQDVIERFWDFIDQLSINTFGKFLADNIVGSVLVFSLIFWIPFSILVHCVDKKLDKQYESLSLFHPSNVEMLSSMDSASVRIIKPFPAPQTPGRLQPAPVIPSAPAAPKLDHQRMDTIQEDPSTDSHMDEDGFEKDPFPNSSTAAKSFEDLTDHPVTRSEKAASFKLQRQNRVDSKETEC
ADAM10 inh = inhibitors of human ADAM10; O14672; recombinant ADAM10, EDANS/DABCYL FRET peptide cleavage, 3 h; inhibition, % at 7 µM; 370,000 compounds, 0.62% hits; AID 720582;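 active means inhibition above a per-campaign cutoff equal to the mean of compounds falling between control-based bounds plus 3 SD, cut at about 20% in these data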;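 further: 0% = DMSO wells while the 100% control is not disclosed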
V-ATPase pH = alters yeast V-ATPase proton transport; S. cerevisiae, pHLuorin cytosolic pH fluorescence; response, % at 10 µM; 350,000 compounds, 0.37% hits; in the data active means response mostly above about 7.3%, no sharp cut-off; inactive means mostly below about 5.4%; further: actives read high
proKLK7 act conf = confirmation of human kallikrein-7 zymogen activators; purified proKLK7, EDANS-DABCYL substrate fluorescence; scaled: vehicle 0, mature enzyme 100; activation, % at 7 µM; AID 686949; shares compounds with proKLK7 act; 3,200 compounds, 68% hits;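 active means activation, as change over the incubation, above the mean of all tested compounds plus 3 SD, cut at about 13% in these data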
EDANS-DABCYL int = optically interferes with EDANS-DABCYL signal, flagging KLK7 hits. shares compounds with proKLK7 act. EDANS-DABCYL substrate fluorescence interference, no enzyme, 4 h; solvent 0%, active enzyme control 100%. activation, % at 7 µM. 3,200 compounds, 80% hits;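 active means activation above the all-compound mean plus 3 SD, ignoring values outside control-based bounds, cut at about 4.8% in these data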;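 further: value is the 4 h activation minus the activation read at time zero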
K7 EDANS ctr = optically interferes with EDANS-DABCYL fluorescence, kallikrein-7 activator counter-screen; EC50, µM; EDANS-DABCYL peptide fluorescence interference, no enzyme; 250 compounds, 20% hits; shares compounds with proKLK7 act; AID 720493;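 active means compounds that raise the fluorescence signal in this interference counterscreen, with EC50 at or below 10 µM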;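 further: intact quenched peptide substrate alone read at 355 nm excitation and 520 nm emission; signal is fluorescence gain from T0 to T4 after four hours at room temperature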
An asterisk follows results filed as active; i = inactive; x = not tested or not shown. Only some compounds are listed: those with a hit (about 2.3% of all), similar ones and a draw of the others.

SMILES	proKLK7 act	ADAM17 inh	ADAM10 inh	V-ATPase pH	proKLK7 act conf	EDANS-DABCYL int	others
Cc1cc(=O)oc2c(CN3CCN(C)CC3)c(O)c(Cl)cc12	58.1*	i	i	0.5	76.3*	77.3*
COc1ccc([N+](=O)[O-])cc1NC(=O)COC(=O)c1ccccc1C(=O)c1ccccc1	0.0	-2.7	-1.1	0.3	x	x
O=C1NC(c2cccc(OCc3ccccc3)c2)Nc2ccccc21 (stereo unspecified)	14.5*	-340.9	i	-1.9	-22.6	-29.2
COC(=O)c1ccc(Sc2ccc(C)cc2)c(N)c1	-1.1	-39.3	-91.3	-4.7	x	x
COc1ccc(-c2ncccc2OC(=O)C23CC4CC(CC(C4)C2)C3)cc1OC	18.3*	-138.3	i	-9.0	12.0	8.2*
Cc1cc(C)c2c(n1)nn1c(NCCOCCO)cc(C)nc21	61.2*	i	i	0.7	77.9*	80.5*
O=C(O)CCN1C(=O)C2C3CC(C2C1=O)C1C(c2ccccc2)c2sc(=O)[nH]c2SC31 (stereo unspecified)	-0.2	-0.2	0.6	0.9	x	x
CCOc1ccc(N(CC(=O)Nc2ccc(OC)cc2)S(=O)(=O)c2c(C)noc2C)cc1	0.2	0.6	1.3	6.0	x	x
CSc1ccc(C2NC(=O)c3ccccc3N2)cc1 (stereo unspecified)	16.9*	-261.3	i	1.4	16.7*	12.7*	K7 EDANS ctr=>69.5
CCOc1cccc(C(=O)Nc2ccc3ccccc3c2)c1	0.4	6.8	10.5	-2.1	x	x
O=C(O)CCCCCNS(=O)(=O)c1ccc2c3c(cccc13)C(=O)N2	62.7*	-367.1	i	2.6	60.9*	69.2*
CC(=O)N1CCC2(CC1)CC(=O)c1cc(OCC(=O)NCc3ccc(C)cc3)ccc1O2	34.5*	-437.0	i	-4.2	26.1*	46.1*
N=c1c(C(=O)NCc2ccc3c(c2)OCO3)cc2c(=O)n3ccccc3nc2n1CC1CCCO1 (stereo unspecified)	1.5	-29.2	-97.7	9.3	x	x
CC(=O)c1cc(-c2ccccc2)n(CC(=O)NCc2ccc(F)cc2)c1C	0.3	2.5	-1.2	x	x	x
COCCCn1c(C(=O)N2CCOCC2)cc2c(=O)n3ccccc3nc21	46.8*	i	i	-5.0	72.4*	80.1*
CNc1cncc(-c2cnn(CC(C)C)c2)n1	33.2*	i	i	x	71.9*	64.2*
O=C1NC(c2ccc(O)cc2)Nc2ccccc21 (stereo unspecified)	28.5*	-185.4	-454.4	-1.0	25.2*	26.9*
CSc1ccc(/C=C/C(=O)OCC(=O)NC2CCCC2)cc1	18.5*	-291.7	i	-1.0	-1.6	3.5
Cc1ccc(S(=O)(=O)N2CCN(C(=O)COC(=O)c3nc(Cl)ccc3Cl)CC2)c(C)c1	0.0	-2.3	-6.0	2.1	x	x
COc1cccc(CNC(=O)Cn2c(-c3ccccc3)cc(C(C)=O)c2C)c1OC	-0.6	5.9	4.7	x	x	x
CCN(CC(=O)NCc1ccc(F)cc1)C(=O)COc1ccccc1[N+](=O)[O-]	31.2*	-1.1	-7.8	-1.6	-0.7	0.0
CCOC(=O)C1C(O)=CC(=O)CC1c1ccccc1 (stereo unspecified)	0.7	3.3	3.0	0.8	x	x
O=C(NCc1cccs1)c1cc2c(s1)-c1ccccc1OC2	-18.2	i	i	8.0	x	x
COc1ccc(OC)c(S(=O)(=O)N(CCc2ccc(OC)c(OC)c2)Cc2cccs2)c1	0.5	5.2	8.2	x	x	x
CCOC(=O)c1c(NC(=O)CSc2n[nH]c(CNc3ccccc3)n2)sc(C)c1C	-0.1	-3.4	-5.6	1.0	x	x
CCCCc1cc(=O)oc2c(CN3CCCC3)c(O)c(Cl)cc12	63.3*	i	i	0.3	70.9*	82.4*
N=c1c(C(=O)NCc2ccco2)cc2c(=O)n3ccccc3nc2n1CCc1ccccc1	16.4*	i	i	-0.2	11.4	2.5
O=C(O)c1cc2c(s1)-c1ccccc1CC2	5.1	-385.8	i	3.1	x	x
O=C(OCC(=O)N1CCN(C(=O)c2ccco2)CC1)c1ccccc1NCCO	21.5*	i	i	1.4	30.6*	31.3*

Screening results (PubChem BioAssay)
